From PubChem
A selection: hits, their analogues and other compounds. The true share with any hit is near 0.92%.
APE1 inh-1: inhibitors of human APE1 endonuclease; P27695; Potency, µM (titrated, usually from 65.8 µM), hits mostly inhibitors; recombinant APE1, TAMRA/BHQ-2 abasic DNA cleavage fluorescence; 350,000 tested, 0.35% active; also: nearly all actives have a fitted effect of over 55% in size
Target sequence (P27695 whole entry, looked up): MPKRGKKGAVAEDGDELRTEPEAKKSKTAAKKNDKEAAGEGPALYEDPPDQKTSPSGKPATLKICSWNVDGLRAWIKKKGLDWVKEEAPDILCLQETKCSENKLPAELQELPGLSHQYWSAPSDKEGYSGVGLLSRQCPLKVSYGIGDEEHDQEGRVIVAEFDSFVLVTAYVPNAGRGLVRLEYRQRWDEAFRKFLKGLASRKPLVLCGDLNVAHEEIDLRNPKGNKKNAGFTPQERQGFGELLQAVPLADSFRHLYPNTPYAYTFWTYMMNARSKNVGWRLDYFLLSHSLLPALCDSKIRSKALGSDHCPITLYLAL
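Quantitative HTS: incision of a TAMRA/BHQ-2 double-stranded substrate bearing a tetrahydrofuran abasic site by 0.75 nM APE1 raises fluorescence. Substrate 50 nM final, added after 15 min compound preincubation at room temperature; progress as third-minus-first kinetic read difference.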
TDP1 inh: inhibitors of human tyrosyl-DNA phosphodiesterase TDP1; Q9NUW8; recombinant TDP1, AlphaScreen DNA substrate cleavage; Potency, µM (highest dose often 130 µM), usual class: inhibitors; 350,000 tested, 0.28% active; AID 485290; also: nearly all actives have a fitted effect of over 40% in size
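AlphaScreen read-out: signal falls as enzyme removes the 3' tyrosine-FITC from a 5'-biotinylated DNA oligo (15 nM, 5 min, RT). Enzyme was E. coli-made recombinant Tdp1 at 1 nM, exposed to compound for 15 min beforehand; beads 10 ug/ml, 10 min.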
RECQ1 inh-1: RECQ1 (human) helicase inhibition; P46063; RECQ1 DNA unwinding, red fluorescence kinetic read; Potency, µM (top dose mostly 57.3 µM), hits mostly inhibitors; 240,000 tested, 0.54% active; AID 2549; also: nearly all actives have a fitted effect of over 30% in size
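50 nM RECQ1T1 preincubated 15 min with compound in Tris pH 8.0 buffer with MgCl2, DTT, Tween-20 and 2.5 ug/ml poly(dI-dC); started with 200 nM TAMRA/BHQ-2 forked duplex and 2 mM ATP. Unwinding read as fluorescence (525/598 nm), two reads 2 h apart.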
BLM inh-1: blocks DNA unwinding by human BLM helicase; recombinant BLM DNA unwinding, fluorescence dequenching; 350,000 tested, 0.2% active; Potency, µM (titrated, usually from 56.1 µM), usual class: inhibitors; P54132; also: nearly all actives have a fitted effect of over 35% in size
FEN1 inh: human FEN1 inhibition; Recombinant FEN1 flap cleavage, fluorescence, 15 min; Potency, µM (top dose mostly 114 µM), most hits filed as inhibitors; 390,000 tested, 0.35% active; AID 588795; also: nearly all actives have a fitted effect of over 65% in size
Target sequence (P39748 whole entry, looked up): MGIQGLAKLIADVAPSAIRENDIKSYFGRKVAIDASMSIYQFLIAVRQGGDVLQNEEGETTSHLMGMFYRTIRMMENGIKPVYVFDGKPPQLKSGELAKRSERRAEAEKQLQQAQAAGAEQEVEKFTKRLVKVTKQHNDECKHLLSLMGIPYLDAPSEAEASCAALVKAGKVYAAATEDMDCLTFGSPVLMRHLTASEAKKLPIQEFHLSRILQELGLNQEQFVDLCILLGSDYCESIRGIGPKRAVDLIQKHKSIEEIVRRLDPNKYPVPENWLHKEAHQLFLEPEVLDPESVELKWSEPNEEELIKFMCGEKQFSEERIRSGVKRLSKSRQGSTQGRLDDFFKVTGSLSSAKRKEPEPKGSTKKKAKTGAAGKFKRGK
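Potency values derive from four-parameter Hill fits of normalized qHTS data. The reaction used 10 nM FEN1 preincubated 15 min at room temperature with compound, then 50 nM DNA substrate, read at 0 and 15 min.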
DNA dye displace: counter-screen for APE1 inhibitors: DNA dye displacement. DNA fluorescent dye displacement counterscreen, fluorescence. 480 tested, 7% active. Potency, µM (doses to about 28.5 µM), hits mostly inhibitors. shares compounds with APE1 inh-1. AID 2564;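 also: loss of thiazole orange fluorescence as the dye is displaced from duplex DNA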
EndoIV counter: Endo IV (E. coli) inhibition counter-screen; shares compounds with APE1 inh-1; E. coli Endo IV, fluorogenic AP-site DNA cleavage; Potency, µM (series often up to 27.1 µM), usual class: inhibitors; 560 tested, 4% active; AID 2565
APE1 inh-2: confirmation of inhibitors of human APE1 endonuclease; shares compounds with APE1 inh-1; purified APE1, fluorogenic abasic-site DNA cleavage; Potency, µM (highest dose often 57.1 µM), hits mostly inhibitors; 750 tested, 44% active; AID 2572; also: nearly all actives have a fitted effect of over 30% in size
APE1 FP: compounds that displace a DNA probe from human APE1; shares compounds with APE1 inh-1; APE1 binding to TAMRA-labelled double-stranded DNA, fluorescence polarization displacement; Potency, µM (series often up to 28.5 µM), hits mostly inhibitors; 480 tested, 7% active; AID 2573
BLM inh-2: BLM (human) helicase inhibition, confirmation; shares compounds with BLM inh-1; BLM DNA unwinding, fluorescence quenching, biochemical; Potency, µM, actives largely listed as inhibitors; 220 tested, 40% active; AID 2585;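 also: strand separation dequenches TAMRA so unwinding raises red fluorescence; series mostly up to about 69 µM; nearly all actives have a fitted effect of over 45% in size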
RECQ1 inh conf: confirmation of human RECQ1 helicase inhibitors | shares compounds with RECQ1 inh-1 | RECQ1 helicase DNA unwinding, fluorescence | Potency, µM (series often up to 229 µM), most hits filed as inhibitors | 610 tested, 28% active | AID 2708; also: nearly all actives have a fitted effect of over 45% in size
ADP FP counter: displaces ADP in a fluorescence polarization counter-screen for RECQ1 hits. 530 tested, 27% active. shares compounds with RECQ1 inh-1. ADP fluorescence polarization displacement counterscreen. Potency, µM (top dose mostly 228 µM), hits mostly inhibitors; also: nearly all actives have a fitted effect of over 45% in size
RECQ1 inh-2: blocks human RECQ1 DNA unwinding; Potency, µM (doses to about 119 µM), usual class: inhibitors; recombinant RECQ1 DNA unwinding, red fluorescence; shares compounds with RECQ1 inh-1; 1,100 tested, 15% active; AID 504841; also: nearly all actives have a fitted effect of over 50% in size
A number is an active result; – = inactive; ? = inconclusive; · = no result shown; [ ] = remark or other dose. Calls follow the shape of the dose curve; as a rule, active = well fitted curve in the direction sought with a large enough effect; inconclusive = small, poorly fitted or top-dose-only effect, or another doubt; inactive = no such curve, though single readings can be large; an effect the other way counts as inactive or inconclusive.

SMILES	APE1 inh-1	TDP1 inh	RECQ1 inh-1	BLM inh-1	FEN1 inh	DNA dye displace	EndoIV counter	APE1 inh-2	APE1 FP	others
NCCC[C@@H](CC(=O)N[C@@H]1CCNC[C@H]1C(=O)N[C@H](CC(=O)N[C@@H](CCC(=O)O)CC(=O)O)Cc1ccccc1)NC(=O)C[C@H](CO)NC(=O)[C@@H]1CNCC[C@H]1N	–	–	–	22.4µM	·	·	·	·	·
Cc1cccc(CNc2cc(-c3ccoc3)ncn2)c1	–	–	?	–	·	·	·	·	·	RECQ1 inh-2=–
Cc1coc2c(C)c3oc(=O)c(CCC(=O)N[C@@H](C)C(=O)N[C@@H](Cc4ccccc4)C(=O)O)c(C)c3cc12	13µM	·	·	–	–	·	·	·	·
COc1ccccc1-c1nc(NC2CC2)c2ccccc2n1	–	·	–	–	·	·	·	·	·
Cc1ccc(-c2ccc(/C=C3/NC(=O)NC3=O)o2)cc1[N+](=O)[O-]	–	–	28µM	–	–	·	·	·	·
O=C(O)C[C@@H]1C(=O)O[C@@H]2C(COC(=O)c3cc(O)c(O)c(O)c3)O[C@@H](OC(=O)c3cc(O)c(O)c(O)c3)[C@@H](OC(=O)c3cc(O)c(O)c4c3[C@H]1[C@H](O)C(=O)O4)[C@H]2OC(=O)c1cc(O)c(O)c(O)c1 (some centres not stated)	0.0089µM	·	0.112µM	0.1µM	·	?	?	0.0022µM	?	RECQ1 inh conf=0.447µM;ADP FP counter=31.6µM
Cc1cccc(NC(=O)CSc2nnc(-c3ccco3)c(-c3ccco3)n2)c1C	?	?	17.8µM	17.8µM	?	?	–	?	–	RECQ1 inh-2=–
COc1ccc(-c2nc(N3CCN(S(=O)(=O)c4ccc(C)cc4)CC3)c3ccccc3n2)cc1	·	–	·	·	–	·	·	·	·
CCOc1cc(N2CCOCC2)c(OCC)cc1NC(C)C(=O)N1CCN(CC)CC1 (configuration not stated)	10µM	13µM	?	–	–	·	·	?	·	RECQ1 inh-2=–
O=C(COC(=O)c1ccc(S(=O)(=O)N2CCOCC2)cc1)NC1CCCCCCC1	–	–	–	–	–	·	·	·	·
C=C/C(C)=C/[C@@]1(C)SC(=O)C(C)=C1O	3.2µM	?	8.9µM	·	·	·	–	2µM	·	RECQ1 inh conf=40µM;ADP FP counter=11µM
COc1ccc(N2Cc3cccc(C(=O)N4CCN(C(=O)c5ccco5)CC4)c3C2=O)cc1	11µM	11µM	10µM	18µM	–	·	·	28µM	·	BLM inh-2=23µM;RECQ1 inh conf=40µM;ADP FP counter=?;RECQ1 inh-2=16µM
CCOC(=O)c1cccc(NS(=O)(=O)c2cc3c(cc2C)NC(=O)CO3)c1	·	–	·	–	–	·	·	·	·
Nc1cccc(S(=O)(=O)O)c1	?	–	–	·	·	·	·	·	·
NC(=O)NC(=O)CC1S/C(=N/N=C2\CSC(=O)N2)NC1=O (configuration not stated)	–	–	–	–	–	·	·	·	·
NS(=O)(=O)c1ccc(N=Nc2ccc(=O)[nH]c2O)cc1	16µM	45µM	–	–	79µM	·	·	?	·
Nc1ccc(N(CCO)CCO)cc1	20µM	·	?	–	–	–	–	–	–	RECQ1 inh-2=–
COc1cc(N(C)C)cc(CN(C)CCc2ccc([N+](=O)[O-])cc2)c1O	3.16µM	2.24µM	10µM	14.1µM	·	–	–	?	–	RECQ1 inh conf=100µM;ADP FP counter=?;RECQ1 inh-2=50.1µM
Nc1ccc(S(=O)(=O)N2CCN(S(=O)(=O)c3c(F)cccc3F)CC2)cc1	·	–	·	·	·	·	·	·	·
COCCNC(=O)Cn1nc(C)c2c(C)n(-c3ccc(C)cc3)nc2c1=O	·	–	·	–	–	·	·	·	·
CCc1nn2c(=O)cc(COc3ccc(/C=C4\C(=N)N5N=C(CC(C)C)SC5=NC4=O)cc3)nc2s1	?	·	–	–	–	·	·	·	·
O=[N+]([O-])c1ccc(/C=C/C2=NN(c3ccccc3)C(c3ccco3)C2)o1 (configuration not stated)	?	–	?	–	–	–	?	14µM	–	RECQ1 inh-2=7.9µM
CN1/C(=C\C=N\O)C(C)(C)c2ccccc21	–	–	–	–	–	·	·	·	·
Cn1c(SCC(=O)Nc2ccc3nc(SCC(=O)N4CCCC4)sc3c2)nnc1-c1ccc(N)cc1	10µM	35µM	0.63µM	–	–	·	·	?	·	RECQ1 inh conf=7.1µM;ADP FP counter=?;RECQ1 inh-2=?
Cc1cccc(C(=O)Nc2nc3nc(-c4ccccc4)cc(=O)n3[nH]2)c1	·	–	·	–	–	·	·	·	·
SMILES	APE1 inh-1	TDP1 inh	RECQ1 inh-1	BLM inh-1	FEN1 inh	DNA dye displace	EndoIV counter	APE1 inh-2	APE1 FP	others
O=C(NNC(=O)c1cc(-c2ccco2)nc2ccccc12)c1ccccc1	–	–	–	–	–	·	·	·	·
CC1(C)CC(=O)C=C(NCc2ccccc2)C1	?	–	–	–	–	–	–	?	–
CC(c1ccc(N(C)C)cc1)c1ccnc2ccccc12 (configuration not stated)	·	·	·	·	–	·	·	·	·
CSc1nsc(/C=C/Nc2ccc(F)cc2F)c1C#N	–	–	–	–	–	·	·	·	·
O=C1CCCC2=C1C(c1ccc(O)c(O)c1)Nc1ccc3ncccc3c12 (configuration not stated)	14µM	·	?	?	?	?	–	?	–	RECQ1 inh-2=?
Cc1ccc(-c2nnn(CC(=O)N(CC(=O)NCCC(C)C)c3ccc(F)cc3)n2)cc1	·	–	·	–	–	·	·	·	·
COc1ccc(Br)cc1/C=c1\sc2nc(-c3ccco3)nn2c1=O	28µM	·	8.9µM	–	?	?	–	?	–	RECQ1 inh conf=20µM;ADP FP counter=?
